The panel holds about 83,000 compounds, 20% with a hit somewhere; the sample as a whole holds those more often.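 Plates (96-well) were seeded with cells, treated with compound at one concentration, and incubated for 48 hours before percent growth was determined.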 Unmarked numbers belong to inactive results. Calls of active or inactive are those of the source. Rule for the calls: active = growth percent below 10; inactive = the rest.
What follows are compounds tested on MDA-MB-468 breast (assay: NCI-60 one-dose screen, 48 h (100 = growth as untreated, 0 = no growth, -100 = all killed)). Conditions: 10 µM unless noted.

Going from `CC(C)=CCC[C@](C)(O)C1CC[C@]2(C)[C@@H]1CC[C@@H]1[C@@]3(C)CC/C(=N\OCCC#N)C(C)(C)[C@@H]3CC[C@]12C` (stereo not given in full) to `CC12CCC(C(=O)CC1=O)C2(C)C` (stereo not given), the growth rises from 83.2% to 99.3%.

First: CN1C(=O)NC(Cc2c[nH]c3c(Cl)cccc23)C1=O (stereo not given)
Second: O=C1CN2CCC1C/C2=C\c1ccnc2c(Cl)cccc12 (stereo not given)
The growth of the first is higher: 110% for the first, 90.8% for the second.

Going from `Cc1cccnc1NC1OC(=O)c2ccccc21` (stereo not given) to `O=C1OC(N(Cc2ccc(Cl)cc2)c2ccccc2)c2ccccc21` (stereo not given), the growth rises from 103% to 104%.

Going from `CC1=CSC2=NCCN12` to `CSc1nsc(N)n1`, the growth falls from 118% to 103%.

Going from `Cc1ccc(-c2csc(N/N=C/c3nc4ccccc4n3C3CC3)n2)cc1` to `Cc1ccc(-c2cn3cc([N+](=O)[O-])ccc3n2)cc1`, the growth falls from 98.5% to 56.3%.

Compared with `COc1ccc(/C=C/C(=O)Nc2cc(/C=C\c3cc(OC)c(OC)c(OC)c3)cc(OC)c2OC)cc1OC`, `COc1ccc(C2=CC(c3cc(OC)c(OC)c(OC)c3)n3ncnc3N2)cc1` (stereo not given) is higher in growth: 17.5% for the first, 32.2% for the second.

Going from `CCOC(=O)c1ccc(Nc2ncnc3ccc(NC(=O)c4ccccc4)cc23)cc1` to `CCOC(=O)c1c(Nc2ccccc2)nn2c(N)c(C#N)c(-c3ccc(Cl)cc3)nc12`, the growth falls from 88.9% to 76.8%.

Compared with `COc1cnccc1-c1nc2ccc3[nH]ncc3c2c2c1CCCC2`, `CCCCCCc1nc2c(c(C)nn2-c2ccccc2)c2c1CCCCC2` is higher in growth: 39.6% for the first, 127% for the second.

First: Cc1nc(/N=C(\N)NC(=O)Nc2cccc([N+](=O)[O-])c2)sc1C
Second: CCOC(=O)C/C(=N\Nc1cc(=O)[nH]c2ccc(Br)cc12)C(=O)OCC
The growth of the first is lower: 11.6% for the first, 99.3% for the second.

Going from `COc1cc2oc(-c3ccc(O)cc3)cc(=O)c2c(O)c1-c1c(OC)cc(O)c2c(=O)cc(-c3ccc(O)cc3)oc12` to `COc1ccc(C2=NNC(c3cc(Cc4ccc(O)c(C5CC(c6ccc(OC)cc6)=NN5)c4)ccc3O)C2)cc1` (stereo not given), the growth rises from 36.1% to 65%.

Compared with `O=C1c2c(c3c4cccnc4[nH]c3c3ccc4ccccc4c23)C(=O)N1CCO`, `O=C1c2ccccc2C(=O)c2c(Nc3ccc(CCO)cc3)ccc(O)c21` is lower in growth: 57.6% for the first, 38% for the second.

Going from `CS(=O)(=O)Nc1cc(-c2ccc3ncc(C#N)c(N[C@H](CO)c4ccccc4)c3c2)cnc1Cl` to `COc1ccc(-c2cc(-c3ccc(Cl)cc3)c(C#N)c(=O)n2CCCCC(=O)NO)cc1`, the growth rises from 14.5% to 72.6%.

Compared with `CCCCNc1nc(NC(C)(C)C)nc(NC(C)(C)C)n1`, `CSc1nc(-c2ccco2)c2c(N)[nH]nc2n1` is higher in growth: 78.5% for the first, 113% for the second.

Compared with `CC(C)Cn1cnc2c(=O)[nH]c(N)nc21`, `COc1cc(-c2nc(/C=C3/C(=O)Nc4ccccc43)c3ccccn23)cc(OC)c1OC` is lower in growth: 91.6% for the first, 87.9% for the second.

First: CC(=Nc1ccccc1)C1=C(O)C(Cc2ccccc2)NC1=O (stereo not given)
Second: O=C(/C(=C/c1ccc([N+](=O)[O-])cc1)c1ccccc1)c1ccccc1
The growth of the first is lower: 15.4% for the first, 51.4% for the second.

First: COc1cc(Nc2ncc3c(n2)-c2ccc(Cl)cc2C(c2c(F)cccc2OC)=NC3)ccc1C(=O)O
Second: COc1cc2ncnc(Nc3ccc(S(=O)(=O)Nc4cc(C)on4)cc3)c2cc1OCCCN1CCN(c2ccc(F)cc2)CC1
The growth of the first is lower: 61.9% for the first, 103% for the second.

Compared with `COc1ccc(-c2nc3sc(-c4ccccc4)c(-c4ccccc4)n3c2/C=C/C(=O)c2ccccn2)cc1`, `O=C(NC(=S)Nc1ccccn1)c1ccccc1` is lower in growth: 60% for the first, 45.1% for the second.

In the case of `COc1ccc(NNS(=O)(=O)O)cc1`, the growth is reported as 99.3%.

With `Clc1ccc(C2=Nc3cccc4cccc(c34)N2)cc1Cl` the growth was -43.8% (active).
For `CCNCCCn1c2c(c3cc(OC)c(OC)cc3c1=O)C(=O)c1cc(OC)cnc1-2`, the growth was 5.95% (active).
In the case of `O=[N+]([O-])c1ccc(N=Nc2ccc(O)cc2O)cc1`, the growth is reported as -4.48% (active).
With `O=C(/C=C(/C=C/c1csc2ccccc12)OB(F)F)/C=C/c1csc2ccccc12` the growth was -3.4% (active).
With `O=C(N[C@@H]1CCCc2ccccc21)[C@H](CCC(=O)N1CCN(C2CCCCC2)CC1)N1C(=O)[C@@H](N2C(=O)OC[C@@H]2c2ccccc2)[C@H]1/C=C/c1ccccc1` the growth was -34.6% (active).

— PubChem BioAssay (NCI)
